Screening results as filed in PubChem BioAssay.
In the library only some 6.1% were active in any assay of this set; here they are far more common.
D3 antag: antagonists of human D3 dopamine receptor; P35462; D3R cells, DiscoveRx beta-arrestin luminescence, antagonist mode; hits give low values; max response, negative = inhibition, %; 2.5% of 360,000 active; in the data active = max response below about -50%; inconclusive = no clear call, values can overlap the other calls
Target sequence (P35462 whole entry, looked up): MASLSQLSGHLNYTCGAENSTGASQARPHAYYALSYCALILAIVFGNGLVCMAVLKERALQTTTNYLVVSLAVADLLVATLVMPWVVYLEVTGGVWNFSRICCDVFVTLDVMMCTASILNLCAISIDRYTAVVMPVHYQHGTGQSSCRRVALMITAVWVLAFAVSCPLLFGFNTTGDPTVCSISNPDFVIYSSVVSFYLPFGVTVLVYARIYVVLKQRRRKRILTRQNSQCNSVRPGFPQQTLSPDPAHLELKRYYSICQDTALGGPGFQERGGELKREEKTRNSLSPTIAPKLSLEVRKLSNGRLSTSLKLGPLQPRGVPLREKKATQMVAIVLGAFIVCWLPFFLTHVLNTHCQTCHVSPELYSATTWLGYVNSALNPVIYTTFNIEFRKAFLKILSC
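Cells plated overnight at 1500 cells/well, then exposed to library compounds with dopamine controls for 90 minutes at 37 degrees C. DiscoveRx reagent added for 30–60 minutes at room temperature; luminescence read, quantitative HTS format.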
D3 ag: D3 dopamine receptor (human) agonism. P35462. D3R DiscoveRx beta-arrestin cells, luminescence, 90 min. max activation, %. 0.58% of 410,000 active. AID 652048; in the data active = max activation above about 30%
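Cells at 1500/well, incubated overnight, then treated with pinned compounds (dopamine as control) for 90 min at 37 degrees C. DiscoveRx reagent added for 30 - 60 minutes at room temperature; luminescence read.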
D1 ag: agonists of human D1 dopamine receptor; P21728; HEK293 T-REx D1 cells, calcium flux, agonist mode; activation, % at 2 µM; 1% of 360,000 active; AID 504660; in the data active = activation above about 30%
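Agonism was scored from calcium flux recorded over 180 s (1 read/s) after pintool compound addition, following a 10-cycle baseline. Cells were inducible force-coupled HEK293 TREx D1, plated overnight at 30 C and loaded with no-wash calcium dye.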
D1 PAM: potentiators of human D1 dopamine receptor; P21728; HEK293 TREx D1 cells, calcium flux, dopamine EC20 potentiation; potentiation, % at 10 µM; 0.036% of 360,000 active; in the data active = potentiation above about 30%
ERG Ets-DNA blk: ERG Ets/DNA interaction inhibition. P11308. fluorescence polarization, His-ERG Ets domain / labelled DNA. Potency, µM (titrated, usually from 76.9 µM), actives largely listed as inhibitors. 0.028% of 370,000 active. AID 624246; active = well fitted inhibition curve with a large enough effect in the polarisation, with a control signal flat; inconclusive = small, poorly fitted or top-dose-only effect, or effect the other way, or a change in a side signal; inactive = no such curve, though single readings can be large or run the other way; the % refers to the polarisation;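 also: polarization taken with two DNA probes labelled with fluorescein and Texas red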
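His-tagged ERG Ets domain (1 uM in the protein solution; 300mM KCl, 50mM Tris-HCl, 1mM EDTA, 1mM DTT, pH 7.5) received compound, then a probe mix of 5 nM fluorescein-DNA and 100nM Texas-615-DNA. Fluorescence polarization was read for both dyes.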
D1 antag: human D1 dopamine receptor antagonism; HEK293 TREx D1 cells, calcium flux, dopamine EC80; hits give low values; activity change, negative = inhibition, % at 10 µM; 3.2% of 360,000 active; AID 504652; in the data active = activity change below about -30%
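HEK293 T-REx cells expressing inducible, force-coupled D1 receptor; no-wash Ca dye, 30–90 min RT. Cmpd → 180 s read at 1 Hz → EC80 DA → 180 s read.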
Of the large screens only hits and unclear results are named; the others gave an inactive call.

COc1ccc(CC(=O)OCC(=O)N(C)C2CCS(=O)(=O)C2)cc1OC (stereo not given)	none
Cn1c(C(=O)NCCCN2CCN(c3ccccc3F)CC2)cc2c(=O)[nH]c3ccccc3c21	D1 antag -40
O=C1CC(SC2=NCCS2)C(=O)N1c1ccc(Br)cc1 (stereo not given)	D1 ag 44
CCc1nc2nc(C)c(NS(=O)(=O)c3ccc(C(C)(C)C)cc3)c(=O)n2[nH]1	D1 antag -72.3 (no result: D3 antag)
CN(C)c1nnnn1Cc1ccccc1	none
CC(NC(=O)c1ccccc1SCC(=O)N1CCCC1)c1ccc(F)cc1 (stereo not given)	none
Cc1ccccc1C(=O)Nc1cc(-c2cc(C(C)(C)C)oc2C)nn1C	none
O=[N+]([O-])c1ccc(OCCCCN2CCc3ccccc3C2)cc1	D3 antag -102, D1 antag -63
Clc1ccc(OCCN2CCCCC2)cc1Cl	D3 antag -78.8 (no result: ERG Ets-DNA blk)
CCN(CC(=O)NC(c1ccccc1)c1ccccc1)Cc1nc2ccccc2c(=O)[nH]1	none
CCC1Nc2ncnc(N3CCN(c4ccccc4)CC3)c2N(Cc2ccccc2)C1=O (stereo not given)	D3 antag -142 (no result: D1 ag, D1 PAM, D1 antag)
COc1ccc(NC(=O)c2ccccc2OCc2c(C)noc2C)cc1OC	none
NS(=O)(=O)c1ccc(NC(=O)Nc2cccc(Cl)c2)cc1	D1 antag -32
O=C1CN(C(=O)COc2ccc(Br)cc2Br)c2ccccc2N1	none
Cc1c(O)c2c3c(cccc3c1O)C(=O)N(c1ccccc1)C2=O	D1 ag 53.3
Cc1ccc(C(NC(=O)c2cccc(S(=O)(=O)N3CCN(C)CC3)c2)c2ccccc2)cc1 (stereo not given)	D1 antag -66.5
C=CCN(C(=O)CCC(=O)Nc1cc(C)on1)C(C(=O)NC1CCCC1)c1ccc(CC)cc1 (stereo not given)	none
Cc1ccc(S(=O)(=O)NCC(=O)OCC(=O)N2C(C)CCCC2C)cc1 (stereo not given)	none (no result: D1 ag, D1 PAM, D1 antag)
Cc1cccc(C(=O)NCC(=O)OCC(=O)c2ccc(Br)s2)c1	none (no result: D1 ag, D1 PAM, D1 antag)
COc1ccc(N2CCN(C(=O)CNC(=O)c3ccco3)CC2)cc1	D1 antag -80
CCC(=O)NNC(=O)CCC(=O)Nc1ccccc1	none (no result: D3 antag, D3 ag, ERG Ets-DNA blk)
CSc1nc(-c2ccccc2)nc(N2CCN(C)CC2)c1C(C)=O	D3 antag -55
CCC(C(=O)NC1CCCCC1)n1c2ccccc2c2nc(=O)cc(C)n21 (stereo not given)	none
CCOC(=O)c1ccc(-c2c(-c3ccc4c(c3)OCO4)noc2-c2ccsc2)cc1F	none
O=c1[nH]c(SCc2ccccc2)nc2c1CCCC2	D1 antag -41 (no result: D3 antag)
CCNC(=S)N/N=C1\CCCCc2ccccc21	none
Cc1nc2c(=O)n(C)c(=O)[nH]c2n1Cc1ccccc1	D3 antag -62
Cn1c(CCCNC(=O)c2cccs2)nc2ccccc21	none (no result: ERG Ets-DNA blk)
CN(C)CCCNC(=O)c1ccc(-c2nc(-c3ccc(Cl)cc3)cs2)cc1	D1 antag -58.5
CS(=O)(=O)c1ccc(C(=O)Nc2ccc(N3CCCCC3)cc2)c(Cl)c1	none
Cc1ccc(NC(=O)CNCC(c2ccccc2)N(C)C)cc1F (stereo not given)	none
CC(Oc1ccc(-c2ccccc2)c(F)c1)c1ccn(S(=O)(=O)c2ccc(Br)cc2)n1 (stereo not given)	none (no result: D1 ag, D1 PAM, D1 antag)
CC(C)(C)c1ccc(O)c(N=Cc2cc3c(cc2[N+](=O)[O-])OCO3)c1	none
CCN(CC)c1ccc(/C=C2/SC(=O)N(C(C)C)C2=O)o1	D3 antag -91, D1 ag 59
O=C(/C=C/c1ccccc1)N/C(=C/c1ccccc1)C(=O)NCCCO	none (no result: ERG Ets-DNA blk)
CC(OC(=O)C(C)N1C(=O)C2C3C=CC(C4CC34)C2C1=O)C(=O)c1ccccc1 (stereo not given)	D1 antag -38.4
CCOCCc1nnc(NC(=O)C(=O)c2cc(C)n(-c3ccc(Cl)cc3)c2C)s1	none (no result: D3 antag)
CCCc1ccc(C(=O)NNc2cc(Cl)ccc2Cl)cc1	none
Cc1ccc(S(=O)(=O)Oc2ccccc2[N+](=O)[O-])cc1	D3 antag inconclusive (no result: D1 ag, D1 PAM, D1 antag)
CC1CC(C)CN(C(=O)C2CCN(S(=O)(=O)c3ccc4c(c3)CC(C)N4C(=O)C3CC3)CC2)C1 (stereo not given)	D1 antag -45
Nc1[nH]c(C(=O)c2ccccc2)c(-c2ccc(Cl)cc2)c1C(=O)NCCc1c[nH]c2ccccc12	none (no result: D1 ag, D1 PAM, ERG Ets-DNA blk, D1 antag)
S=C(NCCCc1ccccc1)NC1CCCCC1	D3 antag inconclusive, D1 ag 32
Clc1ccc(Cl)c(OCCCCNCc2ccccc2)c1	D3 antag -69, D1 ag 81, D1 antag -58
Cc1nnc(SC(C)C(=O)Nc2ccc(S(=O)(=O)N3CCCCC3)cc2)s1 (stereo not given)	none
O=c1cc(-c2ccccc2)nc2c(-c3ccccc3)c(C(F)(F)F)[nH]n12	D1 antag -31
c1cc(OCCCN2CCCCC2)ccc1CN1CCCCC1	none
CC(C)N(Cc1ccccc1)S(=O)(=O)c1ccc(Cl)nc1	D1 antag -41
O=S(=O)(c1ccc(S(=O)(=O)N2CCC3(CC2)OCCO3)cc1)N1CCCC1	none
Cn1[nH]c(C(F)(F)F)c(C=Nc2ccc(Cl)cc2)c1=O	D3 antag -62.7
Cc1ccc(S(=O)(=O)N2CCN(CC(=O)Nc3ccc(N4CCOCC4)cc3)CC2)cc1C	D3 antag -93
Cc1ccccc1OCC(=O)Nc1ccc(N2CCN(C)CC2)c(Cl)c1	D1 ag 35.3, D1 antag -70.7 (no result: D1 PAM)
O=C(CN1CCN(C2CCCCC2)CC1)c1ccc2cc[nH]c2c1	D3 antag inconclusive, D1 antag -36.0
COc1cccc(C(=O)COC(=O)C2CC(=O)N(c3ccc(Oc4ccccc4OC)cc3)C2)c1 (stereo not given)	none
CCCCOc1ccc(C(=O)NNC(=S)NC(=O)CC)cc1	D3 antag inconclusive
CCOC(=O)c1ccccc1NC(=O)CCc1nc(-c2ccc(C)cc2)no1	none (no result: D3 antag)
CN1CCN(S(=O)(=O)c2cnccc2N2CCN(c3cccc(Cl)c3)CC2)CC1	none
C=CCOC(=O)C(C#N)c1nc2ccccc2nc1N1CCN(Cc2ccc3c(c2)OCO3)CC1 (stereo not given)	D1 antag -32
COC(=O)c1ccc(Cn2c(=O)cc(C)c3c(C)nn(C)c32)cc1	D3 ag 37 (no result: D3 antag)
O=C(Nc1nccs1)c1ccc(CSc2nnnn2-c2ccccc2)cc1	D1 antag -34
COc1cccc(-n2c(SCC(=O)N3CCOCC3)nc3c([nH]c4ccccc43)c2=O)c1	none (no result: D1 ag, D1 PAM, ERG Ets-DNA blk, D1 antag)
CC1CCN(C(=O)Cn2c(-c3cccs3)cc3cc(Cl)ccc32)CC1	none (no result: D3 antag)
